# In PubChem BioAssay AID1963315 (National Center for Advancing Translational Sciences (NCATS), 2024):
# Results filed as inconclusive are left out. A call without a number means that no potency is given here. Calls of active or inactive are those of the source. Calls follow the shape of the full dose curve.
# Target: Tyrosine-protein kinase ABL1 (Homo sapiens) (UniProt P00519)
# Experiment: ABL1 kinase (ABL1-N-HiBiT) SDR gain of signal screen
# Details: Purified ABL1-N-HiBiT enzyme, Nano-Glo HiBiT luminescence, 30 min compound incubation; series mostly up to 32.9 µM
# Text: National Center for Advancing Translational Sciences (NCATS),
# National Institute of Health (NIH), Maryland
# Discovery and optimization of novel protein-binding ligands underlies many of the methods and applications of biology, drug discovery, clinical diagnostics, and environmental toxicology. Assays for detecting the interaction of, for example, a molecule with a macromolecular target also referred to here as the target of interest (TOI) is dependent on a compatible output technology. Depending on the nature and knowledge surrounding the TOI, whether a receptor, enzyme, regulatory subunit or scaffold, or a sequence-defined nucleic acid folded into a complex tertiary structure, assay strategies can vary widely.
# Here we exploit ligand-biased changes in the structural dynamics of the target protein to control reporter alpha complementation allowing a non-competitive, non-functional, non-separation measure of ligand-target interaction.
# Secondly, we show the specificity and sensitivity of the SDR for the Abelson tyrosine kinase (ABL1) compared to the serine/threonine protein kinase A, using an enriched chemical library of 128 compounds selected, in part, for activity annotated with ABL1 kinase activity using the Pharos database (3).
# (1) A. S. Dixon et al., NanoLuc Complementation Reporter Optimized for Accurate Measurement of Protein Interactions in Cells. ACS Chem Biol 11, 400-408 (2016).
# Chemistry & Biology, 19, 1060 - 1072 (2012).
# (3) K. J. Kelleher et al., Pharos 2023: an integrated resource for the understudied human proteome. Nucleic Acids Res 51, D1405-D1416 (2023).
# PROTOCOL TABLE (as described by Inglese J, Shamu CE and Guy RK. 2007)
# SEQUENCE No. (e.g., 1, 2, 3, etc.); […] (e.g., C. elegans, Compounds, Incubation, Read, etc.); VALUE and DESCRIPTION.
# 1. Reagent. Dispense 4 uL ABL1-N-HiBiT enzyme per well at a final enzyme concentration of 10 nM in buffer without ATP (SDR assay) into columns 2-48 of four replicate Greiner 1536-well white, solid bottom high base, medium plates per assay. Dispense respective buffer without enzyme at 4 uL/well in column 1 of assay plates using BioRaptr 2.
# 2. Compounds. Library compounds added at 23 nL/well by pin transfer. DMSO neutral control and imatinib positive control added at 25 nL/well, transfer by Mosquito dispenser.
# 3. Incubation. Incubate enzyme and compounds at room temperature for 30 min, protected from light.
# 4. Reagent. (SDR assay) Add 3 uL/well of Nano-Glo HiBiT reagent (Promega) to assay plates with or without ATP.
# 5. Incubation. (SDR assay) Incubate enzyme solution and HiBiT reagent at room temperature for 10 min, protect from light.
# 6. Detector. (SDR assay) Luminescence measured using CCD-based camera (ViewLux) with settings as follows: Exposure, 1 sec; Gain, High; Speed, Slow; Binning, 2X.
# Inglese J, Shamu CE and Guy RK, Reporting data from high throughput screening of small molecule libraries, Nature Chemical Biology, 2007, 3(8): 438-441. doi.org/10.1038/nchembio0807-438.
# Tyrosine-protein kinase ABL1 (Homo sapiens), sequence (P00519 whole entry, looked up): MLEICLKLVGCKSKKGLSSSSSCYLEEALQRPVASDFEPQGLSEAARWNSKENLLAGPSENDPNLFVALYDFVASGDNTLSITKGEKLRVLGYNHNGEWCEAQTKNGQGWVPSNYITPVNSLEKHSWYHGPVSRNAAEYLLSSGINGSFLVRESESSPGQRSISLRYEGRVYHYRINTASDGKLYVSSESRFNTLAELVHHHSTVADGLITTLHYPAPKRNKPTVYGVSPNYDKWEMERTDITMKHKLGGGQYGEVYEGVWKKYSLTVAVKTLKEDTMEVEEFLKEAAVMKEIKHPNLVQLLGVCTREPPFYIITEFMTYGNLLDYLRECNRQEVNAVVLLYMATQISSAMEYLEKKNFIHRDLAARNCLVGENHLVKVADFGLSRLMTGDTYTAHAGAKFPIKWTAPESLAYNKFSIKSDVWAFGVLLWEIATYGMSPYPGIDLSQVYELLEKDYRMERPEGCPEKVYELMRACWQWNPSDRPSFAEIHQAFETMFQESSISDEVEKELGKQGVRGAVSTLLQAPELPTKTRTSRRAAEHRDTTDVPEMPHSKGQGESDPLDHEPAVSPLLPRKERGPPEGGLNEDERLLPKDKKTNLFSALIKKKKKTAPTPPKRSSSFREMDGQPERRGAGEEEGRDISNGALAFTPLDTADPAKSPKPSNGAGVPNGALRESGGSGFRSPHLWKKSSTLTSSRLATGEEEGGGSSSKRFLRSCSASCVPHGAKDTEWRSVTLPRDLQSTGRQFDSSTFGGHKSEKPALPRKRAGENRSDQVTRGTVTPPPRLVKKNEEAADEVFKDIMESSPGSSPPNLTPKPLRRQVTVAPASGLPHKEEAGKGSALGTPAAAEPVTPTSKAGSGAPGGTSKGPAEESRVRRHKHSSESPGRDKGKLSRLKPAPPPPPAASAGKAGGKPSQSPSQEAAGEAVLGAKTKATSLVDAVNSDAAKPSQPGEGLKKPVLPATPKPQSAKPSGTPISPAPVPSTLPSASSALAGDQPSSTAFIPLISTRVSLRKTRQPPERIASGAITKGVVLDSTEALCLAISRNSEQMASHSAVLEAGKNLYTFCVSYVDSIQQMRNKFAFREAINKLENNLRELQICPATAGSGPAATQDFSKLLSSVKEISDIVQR
row,SMILES,Potency
1,CCNC(=O)C[C@@H]1N=C(c2ccc(Cl)cc2)c2cc(OC)ccc2-n2c(C)nnc21,inactive
2,O=[N+]([O-])O[C@H]1CO[C@H]2[C@@H]1OC[C@H]2O[N+](=O)[O-],inactive
3,C/C(O)=C(\C#N)C(=O)Nc1cc(Br)ccc1Br,inactive
4,O=C(NCCCNc1nc(Nc2ccc(N3CCOCC3)cc2)ncc1C1CC1)C1CCC1,inactive
5,Cc1[nH]nc2ccc(-c3cncc(OC[C@@H](N)Cc4c[nH]c5ccccc45)c3)cc12,inactive
6,N#Cc1cn([C@@H]2O[C@H](CO)[C@H](O)[C@@H]2O)c2ncnc(N)c12,6.05 µM (active)
